PubChem BioAssay (NCATS)
Records with an inconclusive call do not appear. Calls of active or inactive are those of the source. Calls come from the whole dose curve.

target: Atrial natriuretic peptide receptor 1 (Homo sapiens) (UniProt P16066); test: Natriuretic polypeptide receptor (hNpr1) antagonism - Pilot CMLD screen (AID 1347052); conditions: HEK293 hNpr1 GloSensor cGMP luminescence, ANP-stimulated; series mostly up to 9.22 µM; activity change, negative = inhibition: at the top concentration;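 note: HEK293 cells with hNpr1 stimulated by hNppA peptide at 0.1 nM; cGMP level read as GloSensor luciferase luminescence after agonist stimulation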
Sequence (P16066 whole entry, looked up): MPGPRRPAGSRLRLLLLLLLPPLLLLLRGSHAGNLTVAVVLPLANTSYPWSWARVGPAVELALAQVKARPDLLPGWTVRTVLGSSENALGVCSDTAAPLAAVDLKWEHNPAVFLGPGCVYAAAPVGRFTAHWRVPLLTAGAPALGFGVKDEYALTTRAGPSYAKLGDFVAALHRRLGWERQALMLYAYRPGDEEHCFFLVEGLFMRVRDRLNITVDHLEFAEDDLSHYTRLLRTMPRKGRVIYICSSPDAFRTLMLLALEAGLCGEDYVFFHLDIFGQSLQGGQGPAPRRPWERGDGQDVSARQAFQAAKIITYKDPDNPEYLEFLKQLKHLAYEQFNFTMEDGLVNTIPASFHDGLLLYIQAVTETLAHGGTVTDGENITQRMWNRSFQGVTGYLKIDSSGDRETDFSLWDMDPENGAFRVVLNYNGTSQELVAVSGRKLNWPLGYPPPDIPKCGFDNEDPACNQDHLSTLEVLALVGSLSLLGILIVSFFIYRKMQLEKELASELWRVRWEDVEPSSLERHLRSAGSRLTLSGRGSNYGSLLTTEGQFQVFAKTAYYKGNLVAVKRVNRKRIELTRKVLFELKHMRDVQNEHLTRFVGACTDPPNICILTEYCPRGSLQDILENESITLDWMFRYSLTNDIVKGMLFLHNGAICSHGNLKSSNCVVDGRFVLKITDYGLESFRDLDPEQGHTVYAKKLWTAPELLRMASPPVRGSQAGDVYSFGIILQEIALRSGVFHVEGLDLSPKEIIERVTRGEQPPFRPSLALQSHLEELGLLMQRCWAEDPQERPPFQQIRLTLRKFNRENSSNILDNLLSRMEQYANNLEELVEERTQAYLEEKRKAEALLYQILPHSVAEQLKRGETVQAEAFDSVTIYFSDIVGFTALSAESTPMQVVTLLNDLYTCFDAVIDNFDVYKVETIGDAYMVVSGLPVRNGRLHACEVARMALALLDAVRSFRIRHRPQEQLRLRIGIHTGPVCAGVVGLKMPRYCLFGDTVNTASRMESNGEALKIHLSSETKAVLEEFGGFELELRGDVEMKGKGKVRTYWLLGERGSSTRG
% is set by controls: 0 for no effect and ±100 for the full control effect.

Activity change, negative = inhibition, inactive:
CCOC(=O)CN1C(=O)[C@@]2(CC(C)=CC[C@@H](COc3ccccc3)O2)c2c(Br)cccc21 0.918%
COC(=O)C1=C(C)N(Cc2ccccc2)C(=NCC(C)C)NC1c1cccc(C(F)(F)F)c1 (stereo not given) -2.28%
COc1cc2c(c(OC)c1OC)[C@@]1(c3ccccc3)CCCCC[C@H]1[C@@H]2NC(=O)C(F)(F)F -0.859%
COC[C@@H](O)[C@H]1OCc2ccccc2[C@@H]1C=Cc1ccccc1 1.86%
COc1cccc([C@@H]2Oc3ccc(OC)cc3C(=O)[C@@H]2O)c1 1.53%
CCN1C(=NCc2cccc(Cl)c2)NC(c2cccc(C(F)(F)F)c2)C(C(=O)OC)=C1C (stereo not given) 0.512%
C[C@H]1CC[C@H]2C(=O)N(Cc3ccc(Cl)cc3)C[C@H](O)CN2[C@H]1c1ccc(Br)cc1 -0.0853%
Cc1ccccc1Nc1oc(-c2ccccc2)nc1-c1cccs1 1.95%
COC(=O)C1=C(C(=O)OC)[C@@H]2N(C)c3ccccc3[C@@]23C[C@@H](CO)N(C(=O)Nc2ccc(C(F)(F)F)cc2)C3=N1 2.43%
C=CCC12C=C(OC)C(=O)C(C1=O)C(c1ccc(OC)cc1)C2C (stereo not given) -3.11%
CC1(C)CC(=O)C2=C(C1)O[C@@]1(CCCCN3C(=O)c4ccccc4C3=O)Cc3ccccc3[C@H]2O1 -0.306%
COc1ccc(-c2nc(-c3ccccc3)c(NCc3ccccc3)o2)cc1 4.74%
CC=C(C)[C@H](O)C[Si](C)(C)c1ccccc1 3.41%
COc1ccc([C@]23Cc4cc(C#N)ccc4[C@H](O2)c2c(cc(C)n(-c4ccccc4)c2=O)O3)cc1 -1.46%
COC(=O)N1C2CC(=O)O[C@H]3c4cc5c(cc4[C@]1(C)[C@@]3(Br)c1ccccc12)OCO5 8.57%
CCN1C(=S)NC(c2cccc(C(F)(F)F)c2)C(C(=O)OC)=C1C (stereo not given) -2.34%
c1ccc(-c2nc(-c3cccs3)c(NC3CCCCC3)o2)cc1 6.4%
COC1=C(C(=O)c2ccccc2)C(=O)[C@@]2(CC=C(C)C)C[C@H](C(=O)OCC(F)(F)F)C(C)(C)[C@@]1(CC=C(C)C)C2=O -2.58%
Cc1ccccc1Nc1oc(-c2ccccc2)nc1-c1cccc2ccccc12 3.07%
CC(C)(C)Nc1oc(-c2ccccc2)nc1-c1cccc2ccccc12 -2.82%
O=C(N[C@H](c1cccc(Br)c1)[C@@H]1CCCC=C1c1ccccc1)C(F)(F)F -3.57%
FC(F)(F)c1cc(NC(=S)Nc2ccc3cc4ccccc4cc3c2)cc(C(F)(F)F)c1 3.24%
CCCC[C@]12Cc3cc(OC)c(OC)cc3[C@H](O1)c1c(cc(-c3ccccc3)oc1=O)O2 0.453%
CC1=CC[C@@H](COc2ccccc2)O[C@@]2(C1)C(=O)N(Cc1ccc(F)cc1)c1cccc(Br)c12 -9.98%
COC(=O)c1ccc(CN2C(=O)[C@@]3(CC(C)=CC[C@@H](COc4ccccc4)O3)c3ccccc32)cc1 3.11%
CC(CCN1CCCc2nc(C)c(C)cc21)=NO[C@H](C)CN1CCCc2nc(C)c(C)cc21 5.74%
COC(=O)N1C(C=Cc2ccc3c(c2)OCO3)=Cc2ccccc2C1CC(C)=O (stereo not given) -1.2%
CN1c2ccccc2[C@@]2(O)C(=O)[C@@]1(C)[C@H]1Cc3ccccc3[C@H]12 -5.88%
Cc1cc(C)cc(-c2cc3c(c(-c4c(O)c(-c5cc(C)cc(C)c5)cc5c4CCCC5)c2O)CCCC3)c1 -0.401%
CC(CCN1CCCCc2nc(C)c(C)cc21)=NO[C@H](C)CN1CCCc2nc(C)c(C)cc21 12.9%
COc1cccc([C@H]2Oc3ccc(OC)cc3C(=NO[C@@H](C)CN3CCCCc4nc(C)c(C)cc43)[C@H]2O)c1 -0.354%
COC(=O)C1=C(C)N(Cc2ccccc2)C(=NCCc2cccs2)NC1c1cccc(C(F)(F)F)c1 (stereo not given) -9.07%
Cc1ccccc1Nc1oc(-c2ccccc2)nc1-c1ccccc1F 11.1%
C[C@@H]1CC2=CCCC2[C@]2(O1)C(=O)N(Cc1ccc(F)cc1)c1cccc(Br)c12 (stereo not given in full) 0.402%
CC1=CC[C@@H](COc2ccccc2)O[C@@]2(C1)C(=O)N(Cc1ccc(Br)cc1)c1cccc(Br)c12 3.58%
COC(=O)[C@@H]1CC[C@H](C)[C@@H](c2ccc(C)cc2)N1C(=O)c1ccc(C=NO[C@@H](C)c2cn([C@H](CO)Cc3ccccc3)nn2)cc1 -0.208%
Cc1cccc(C)c1Nc1oc(-c2ccccc2)nc1-c1ccccc1F -1.07%
CC1(C)O[C@@H](C(O)(c2ccccc2)c2ccccc2)[C@H](C(O)(c2ccccc2)c2ccccc2)O1 -3.12%
C[C@@H]1C[C@H]2[C@@H](Cc3ccccc3)C(=O)N3[C@@H](C[C@@H](C)[C@@H]3c3ccccc3)[C@@H](Cc3ccccc3)C(=O)N2[C@H]1c1ccccc1 -0.405%

Potency, inactive:
COCOc1cc(OC)ccc1C(=O)C=Cc1ccc2c(c1)OCO2
